The text below walks through data of article PMC7862700, “An all-to-all approach to the identification of sequence-specific readers for epigenetic DNA modifications on cytosine”.

Holding throughout (assay): DAPPL (digital affinity profiling via proximity ligation, sequencing); 10 mM Tris-HCl pH 7.5, 50 mM NaCl, 1 mM DTT, 4% glycerol, room temperature, 30 min; GST-TFs on glutathione beads, 16-mer random dsDNA library, 0.1% formaldehyde crosslink after washing; high values mean tight binding
One assay concerns the target T1, FLI1 (Homo sapiens, UniProt Q01543 1-452).
T1 sequence: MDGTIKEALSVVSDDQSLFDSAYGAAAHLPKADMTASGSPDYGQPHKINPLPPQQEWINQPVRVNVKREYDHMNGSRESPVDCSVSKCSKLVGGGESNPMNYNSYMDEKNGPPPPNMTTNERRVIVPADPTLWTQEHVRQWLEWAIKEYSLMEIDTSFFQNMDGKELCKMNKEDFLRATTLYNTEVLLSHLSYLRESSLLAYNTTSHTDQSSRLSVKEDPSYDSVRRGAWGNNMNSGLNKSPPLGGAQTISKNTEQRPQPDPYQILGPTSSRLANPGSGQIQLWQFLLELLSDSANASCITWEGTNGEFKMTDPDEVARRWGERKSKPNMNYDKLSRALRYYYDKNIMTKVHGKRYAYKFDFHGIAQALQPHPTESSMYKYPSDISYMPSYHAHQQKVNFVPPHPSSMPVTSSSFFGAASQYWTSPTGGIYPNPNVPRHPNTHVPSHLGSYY
As to conditions: protein: recombinant; tags: N-terminal GST; dsDNA, one strand shown. A digest of the protocol: (§1)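 Yeast served to express human transcription factors as GST fusions, which were then captured on glutathione beads and labelled with DNA barcodes. Pooled with a tag-only sample, they were incubated with 200 nmole of a 16-mer random double-stranded DNA library for 30 min at room temperature in Tris/NaCl/DTT/glycerol buffer, washed, crosslinked with 0.1% formaldehyde, ligated by proximity, amplified by PCR and sequenced. Dividing each hexamer's read frequency for a factor by its frequency for the tag-only sample gives the binding signal.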

A further assay deals with T2, ELK1 (Homo sapiens, UniProt P19419 1-428).
T2 sequence: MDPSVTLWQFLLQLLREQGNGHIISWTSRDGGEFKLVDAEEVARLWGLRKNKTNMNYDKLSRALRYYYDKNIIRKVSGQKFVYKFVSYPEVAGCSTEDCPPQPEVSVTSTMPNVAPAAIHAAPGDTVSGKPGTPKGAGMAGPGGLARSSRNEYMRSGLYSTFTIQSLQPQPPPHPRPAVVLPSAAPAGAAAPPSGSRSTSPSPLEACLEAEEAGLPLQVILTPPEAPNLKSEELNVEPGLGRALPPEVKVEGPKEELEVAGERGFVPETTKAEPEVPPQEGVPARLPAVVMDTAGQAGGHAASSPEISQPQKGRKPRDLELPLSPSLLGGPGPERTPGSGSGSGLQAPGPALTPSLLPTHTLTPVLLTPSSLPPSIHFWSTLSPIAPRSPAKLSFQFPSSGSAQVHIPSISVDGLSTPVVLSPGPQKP
As to conditions: protein: recombinant; tags: N-terminal GST; dsDNA, one strand shown. In short, it runs like this:
as §1

Another assay has as its target T3, GABPA (Homo sapiens, UniProt Q06546 1-454).
T3 sequence: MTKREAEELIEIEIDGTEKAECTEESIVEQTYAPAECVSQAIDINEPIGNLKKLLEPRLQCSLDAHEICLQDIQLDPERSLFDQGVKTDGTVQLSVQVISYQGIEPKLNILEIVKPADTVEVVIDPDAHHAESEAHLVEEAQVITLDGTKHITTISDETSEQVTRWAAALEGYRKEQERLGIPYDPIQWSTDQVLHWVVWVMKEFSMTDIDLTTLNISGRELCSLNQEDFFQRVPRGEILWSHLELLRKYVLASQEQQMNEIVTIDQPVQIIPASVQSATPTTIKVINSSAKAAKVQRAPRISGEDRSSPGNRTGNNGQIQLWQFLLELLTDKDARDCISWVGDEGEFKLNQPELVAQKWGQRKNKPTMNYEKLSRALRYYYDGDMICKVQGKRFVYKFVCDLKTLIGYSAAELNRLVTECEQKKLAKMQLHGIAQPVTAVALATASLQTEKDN
Conditions: protein: recombinant; tags: N-terminal GST; dsDNA, one strand shown. A digest of the protocol: as §1

Another assay deals with T4, ERG (Homo sapiens, UniProt P11308 1-479).
T4 sequence: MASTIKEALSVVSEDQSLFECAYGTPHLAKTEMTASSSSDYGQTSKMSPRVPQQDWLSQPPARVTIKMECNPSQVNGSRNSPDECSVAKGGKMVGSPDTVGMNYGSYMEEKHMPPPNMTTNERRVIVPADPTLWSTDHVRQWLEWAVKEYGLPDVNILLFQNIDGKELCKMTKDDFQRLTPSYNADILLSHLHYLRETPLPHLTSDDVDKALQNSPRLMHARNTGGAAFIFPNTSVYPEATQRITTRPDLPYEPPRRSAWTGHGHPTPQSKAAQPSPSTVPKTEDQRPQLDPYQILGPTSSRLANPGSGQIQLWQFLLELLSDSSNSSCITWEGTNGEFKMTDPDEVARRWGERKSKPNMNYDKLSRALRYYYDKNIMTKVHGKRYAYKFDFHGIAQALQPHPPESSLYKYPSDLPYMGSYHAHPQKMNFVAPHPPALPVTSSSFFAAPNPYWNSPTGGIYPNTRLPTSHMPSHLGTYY
As to conditions: protein: recombinant; tags: N-terminal GST; dsDNA, one strand shown. In short, it runs like this:
as §1

For the next assay, the target named is ELF1 (Homo sapiens, UniProt P32519 1-619). As to conditions: protein: recombinant; tags: N-terminal GST; dsDNA, one strand shown. In short, it runs like this: as §1
Sequence of ELF1 (P32519 whole entry): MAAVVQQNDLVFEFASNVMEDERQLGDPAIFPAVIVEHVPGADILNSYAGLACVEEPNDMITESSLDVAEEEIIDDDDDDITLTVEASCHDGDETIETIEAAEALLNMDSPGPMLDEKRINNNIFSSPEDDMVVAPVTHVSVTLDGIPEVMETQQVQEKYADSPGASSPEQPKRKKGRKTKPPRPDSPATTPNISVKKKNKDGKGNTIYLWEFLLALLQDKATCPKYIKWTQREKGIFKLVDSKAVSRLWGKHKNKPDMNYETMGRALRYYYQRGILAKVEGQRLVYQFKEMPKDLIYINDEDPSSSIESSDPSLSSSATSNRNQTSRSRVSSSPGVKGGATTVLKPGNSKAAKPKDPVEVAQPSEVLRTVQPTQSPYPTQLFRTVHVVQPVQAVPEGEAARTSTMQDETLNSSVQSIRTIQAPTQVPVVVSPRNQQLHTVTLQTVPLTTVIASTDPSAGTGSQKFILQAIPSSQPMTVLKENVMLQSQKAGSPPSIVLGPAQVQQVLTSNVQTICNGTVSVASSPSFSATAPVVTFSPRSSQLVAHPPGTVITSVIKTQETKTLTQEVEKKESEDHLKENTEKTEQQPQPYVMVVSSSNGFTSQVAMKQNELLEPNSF
In the next assay the target is T5, EHF (Homo sapiens, UniProt Q9NZC4 1-300).
T5 sequence: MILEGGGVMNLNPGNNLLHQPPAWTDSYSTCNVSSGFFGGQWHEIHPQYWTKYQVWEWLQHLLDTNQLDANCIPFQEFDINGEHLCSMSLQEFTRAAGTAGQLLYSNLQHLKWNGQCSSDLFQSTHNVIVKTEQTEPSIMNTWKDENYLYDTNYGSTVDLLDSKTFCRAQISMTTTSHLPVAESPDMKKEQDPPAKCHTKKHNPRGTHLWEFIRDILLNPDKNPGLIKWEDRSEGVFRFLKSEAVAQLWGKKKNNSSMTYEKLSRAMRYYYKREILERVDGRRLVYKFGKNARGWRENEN
Conditions: protein: recombinant; tags: N-terminal GST; dsDNA, one strand shown. In short, it runs like this: as §1

The target in a further assay is SPI1 (Homo sapiens, UniProt P17947 1-270). Conditions: protein: recombinant; tags: N-terminal GST; dsDNA, one strand shown. A digest of the protocol:
as §1

In the next assay the target is SPIB (Homo sapiens, UniProt Q01892 1-262). As to conditions: protein: recombinant; tags: N-terminal GST; dsDNA, one strand shown. In short, it runs like this: as §1
Sequence of SPIB (Q01892 whole entry): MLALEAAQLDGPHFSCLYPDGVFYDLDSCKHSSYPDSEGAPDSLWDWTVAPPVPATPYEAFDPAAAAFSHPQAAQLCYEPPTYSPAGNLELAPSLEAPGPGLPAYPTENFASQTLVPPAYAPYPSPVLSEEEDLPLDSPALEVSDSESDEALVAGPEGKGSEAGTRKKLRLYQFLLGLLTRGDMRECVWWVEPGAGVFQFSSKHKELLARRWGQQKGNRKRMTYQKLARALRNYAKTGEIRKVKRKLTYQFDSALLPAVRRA
The next assay has as its target T6, ELK3 (Homo sapiens, UniProt P41970 1-407).
T6 sequence: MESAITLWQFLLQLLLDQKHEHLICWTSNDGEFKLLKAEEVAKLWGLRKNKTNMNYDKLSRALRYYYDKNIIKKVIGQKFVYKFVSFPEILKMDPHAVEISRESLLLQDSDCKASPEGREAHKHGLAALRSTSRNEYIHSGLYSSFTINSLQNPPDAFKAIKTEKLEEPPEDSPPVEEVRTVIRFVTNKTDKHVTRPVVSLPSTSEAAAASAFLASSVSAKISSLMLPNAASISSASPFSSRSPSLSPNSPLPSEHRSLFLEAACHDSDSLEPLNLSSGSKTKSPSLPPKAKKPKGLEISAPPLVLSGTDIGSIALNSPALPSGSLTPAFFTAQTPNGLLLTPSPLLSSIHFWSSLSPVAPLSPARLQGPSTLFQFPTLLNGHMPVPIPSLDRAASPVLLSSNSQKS
Conditions: protein: recombinant; tags: N-terminal GST; dsDNA, one strand shown. In short, it runs like this: as §1

Another assay addresses T7, FEV (Homo sapiens, UniProt Q99581 1-238).
T7 sequence: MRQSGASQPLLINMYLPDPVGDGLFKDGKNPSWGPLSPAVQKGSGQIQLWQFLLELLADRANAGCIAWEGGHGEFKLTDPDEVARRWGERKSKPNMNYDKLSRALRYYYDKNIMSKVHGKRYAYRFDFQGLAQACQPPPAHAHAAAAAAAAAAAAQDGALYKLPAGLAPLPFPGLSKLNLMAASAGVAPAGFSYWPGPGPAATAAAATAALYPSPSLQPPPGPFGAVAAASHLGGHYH
Conditions: protein: recombinant; tags: N-terminal GST; dsDNA, one strand shown. In short, it runs like this:
as §1

In the next assay the target is ETV5 (Homo sapiens, UniProt P41161 1-510). As to conditions: protein: recombinant; tags: N-terminal GST; dsDNA, one strand shown. A digest of the protocol:
as §1

A further assay concerns the target HSF1 (Homo sapiens, UniProt Q00613 1-529). Conditions: protein: recombinant; tags: N-terminal GST; chain copies: 3; dsDNA, one strand shown. A digest of the protocol:
as §1

The target of another assay is T8, SPIC (Homo sapiens, UniProt Q8N5J4 1-248).
T8 sequence: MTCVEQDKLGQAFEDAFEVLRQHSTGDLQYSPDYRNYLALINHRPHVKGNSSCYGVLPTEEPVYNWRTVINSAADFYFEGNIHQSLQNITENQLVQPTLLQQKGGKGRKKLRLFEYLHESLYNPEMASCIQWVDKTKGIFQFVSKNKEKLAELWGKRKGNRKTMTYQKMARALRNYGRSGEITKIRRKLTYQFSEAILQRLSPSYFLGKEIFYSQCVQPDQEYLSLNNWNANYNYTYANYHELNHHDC
Conditions: protein: recombinant; tags: N-terminal GST; dsDNA, one strand shown. In short, it runs like this: as §1

The target in a further assay is ELF4 (Homo sapiens, UniProt Q99607 1-663). Conditions: protein: recombinant; tags: N-terminal GST; dsDNA, one strand shown. In short, it runs like this: as §1
Sequence of ELF4 (Q99607 whole entry): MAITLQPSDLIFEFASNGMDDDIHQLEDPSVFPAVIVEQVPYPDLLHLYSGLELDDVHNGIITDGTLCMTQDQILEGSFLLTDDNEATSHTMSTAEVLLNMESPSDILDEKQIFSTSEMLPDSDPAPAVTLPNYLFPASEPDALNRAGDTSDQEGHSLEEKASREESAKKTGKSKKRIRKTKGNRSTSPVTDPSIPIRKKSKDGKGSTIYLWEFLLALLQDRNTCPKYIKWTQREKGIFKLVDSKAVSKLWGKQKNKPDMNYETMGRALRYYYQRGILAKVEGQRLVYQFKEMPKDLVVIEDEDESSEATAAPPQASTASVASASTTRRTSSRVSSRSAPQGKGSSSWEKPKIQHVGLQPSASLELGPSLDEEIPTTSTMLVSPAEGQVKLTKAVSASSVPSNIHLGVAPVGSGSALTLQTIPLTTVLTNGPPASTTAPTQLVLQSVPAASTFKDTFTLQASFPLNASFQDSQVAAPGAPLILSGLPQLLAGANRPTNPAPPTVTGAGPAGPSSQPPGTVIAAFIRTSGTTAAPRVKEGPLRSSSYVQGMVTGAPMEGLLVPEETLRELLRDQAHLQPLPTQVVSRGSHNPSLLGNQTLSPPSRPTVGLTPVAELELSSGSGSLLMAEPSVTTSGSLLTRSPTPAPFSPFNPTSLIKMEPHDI
In a further assay the target is T9, ELK4 (Homo sapiens, UniProt P28324-2 1-405).
T9 sequence: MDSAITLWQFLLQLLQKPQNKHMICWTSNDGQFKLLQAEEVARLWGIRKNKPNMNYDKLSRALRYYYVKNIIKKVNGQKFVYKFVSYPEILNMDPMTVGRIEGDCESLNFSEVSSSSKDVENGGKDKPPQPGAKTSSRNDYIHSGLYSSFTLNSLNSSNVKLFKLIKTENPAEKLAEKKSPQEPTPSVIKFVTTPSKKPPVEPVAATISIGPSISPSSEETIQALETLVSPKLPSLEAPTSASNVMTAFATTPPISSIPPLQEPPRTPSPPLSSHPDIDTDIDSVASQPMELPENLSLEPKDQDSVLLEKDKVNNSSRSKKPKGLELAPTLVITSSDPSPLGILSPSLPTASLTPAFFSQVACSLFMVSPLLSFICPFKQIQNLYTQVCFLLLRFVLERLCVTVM
As to conditions: protein: recombinant; tags: N-terminal GST; dsDNA, one strand shown. In short, it runs like this: as §1

Another assay has as its target T10, ELF3 (Homo sapiens, UniProt P78545 1-371).
T10 sequence: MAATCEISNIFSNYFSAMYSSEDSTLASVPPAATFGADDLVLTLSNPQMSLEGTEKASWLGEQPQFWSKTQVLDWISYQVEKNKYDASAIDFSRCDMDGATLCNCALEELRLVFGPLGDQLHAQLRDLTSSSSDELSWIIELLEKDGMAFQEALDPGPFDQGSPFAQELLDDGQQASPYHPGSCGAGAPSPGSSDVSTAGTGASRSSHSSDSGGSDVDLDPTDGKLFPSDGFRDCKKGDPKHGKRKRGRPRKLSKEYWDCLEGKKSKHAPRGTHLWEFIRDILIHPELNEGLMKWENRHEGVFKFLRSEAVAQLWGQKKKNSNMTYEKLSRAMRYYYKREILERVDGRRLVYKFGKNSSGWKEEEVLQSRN
Conditions: protein: recombinant; tags: N-terminal GST; dsDNA, one strand shown. A digest of the protocol:
as §1

The target in the next assay is CRX (Homo sapiens, UniProt O43186 1-299). As to conditions: protein: recombinant; tags: N-terminal GST; dsDNA, one strand shown. A digest of the protocol: as §1
Sequence of CRX (O43186 whole entry): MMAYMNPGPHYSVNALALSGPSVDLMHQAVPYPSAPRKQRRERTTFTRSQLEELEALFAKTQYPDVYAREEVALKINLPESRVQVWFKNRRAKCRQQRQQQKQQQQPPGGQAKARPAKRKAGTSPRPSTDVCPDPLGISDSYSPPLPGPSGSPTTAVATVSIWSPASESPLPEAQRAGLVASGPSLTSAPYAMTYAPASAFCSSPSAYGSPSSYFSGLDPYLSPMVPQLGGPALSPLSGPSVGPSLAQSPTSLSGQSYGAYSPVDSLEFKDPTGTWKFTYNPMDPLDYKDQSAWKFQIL
The target of another assay is ETV1 (Homo sapiens, UniProt P50549 1-477). As to conditions: protein: recombinant; tags: N-terminal GST; dsDNA, one strand shown. A digest of the protocol:
as §1

Sequence of ETV5 (P41161 whole entry): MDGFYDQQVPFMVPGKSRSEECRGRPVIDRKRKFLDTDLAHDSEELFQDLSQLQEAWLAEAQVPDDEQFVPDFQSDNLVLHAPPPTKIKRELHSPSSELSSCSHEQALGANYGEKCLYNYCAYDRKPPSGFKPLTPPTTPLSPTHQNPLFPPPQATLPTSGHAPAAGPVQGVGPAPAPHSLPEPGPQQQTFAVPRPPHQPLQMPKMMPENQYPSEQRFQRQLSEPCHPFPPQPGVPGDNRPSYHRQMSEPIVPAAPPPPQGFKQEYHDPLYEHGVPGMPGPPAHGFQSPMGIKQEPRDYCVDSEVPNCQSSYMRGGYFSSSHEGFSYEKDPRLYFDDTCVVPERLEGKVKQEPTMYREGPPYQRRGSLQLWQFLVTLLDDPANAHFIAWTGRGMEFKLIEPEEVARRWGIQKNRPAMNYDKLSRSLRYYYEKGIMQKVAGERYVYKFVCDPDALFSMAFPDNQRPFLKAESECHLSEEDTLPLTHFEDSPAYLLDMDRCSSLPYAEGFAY
Sequence of ETV1 (P50549 whole entry): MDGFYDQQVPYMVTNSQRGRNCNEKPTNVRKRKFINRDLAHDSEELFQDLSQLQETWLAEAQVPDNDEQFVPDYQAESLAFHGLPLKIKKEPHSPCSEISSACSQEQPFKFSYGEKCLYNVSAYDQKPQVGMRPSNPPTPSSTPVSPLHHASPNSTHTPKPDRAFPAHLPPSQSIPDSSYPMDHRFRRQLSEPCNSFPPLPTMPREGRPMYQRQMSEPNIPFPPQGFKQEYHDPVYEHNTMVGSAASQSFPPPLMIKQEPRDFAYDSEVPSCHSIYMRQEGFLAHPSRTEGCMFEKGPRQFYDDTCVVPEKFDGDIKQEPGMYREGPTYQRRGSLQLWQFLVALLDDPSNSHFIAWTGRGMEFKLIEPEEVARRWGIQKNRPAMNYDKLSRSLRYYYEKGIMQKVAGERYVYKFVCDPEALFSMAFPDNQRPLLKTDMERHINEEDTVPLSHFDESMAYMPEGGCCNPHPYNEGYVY
Sequence of HSF1 (Q00613 whole entry): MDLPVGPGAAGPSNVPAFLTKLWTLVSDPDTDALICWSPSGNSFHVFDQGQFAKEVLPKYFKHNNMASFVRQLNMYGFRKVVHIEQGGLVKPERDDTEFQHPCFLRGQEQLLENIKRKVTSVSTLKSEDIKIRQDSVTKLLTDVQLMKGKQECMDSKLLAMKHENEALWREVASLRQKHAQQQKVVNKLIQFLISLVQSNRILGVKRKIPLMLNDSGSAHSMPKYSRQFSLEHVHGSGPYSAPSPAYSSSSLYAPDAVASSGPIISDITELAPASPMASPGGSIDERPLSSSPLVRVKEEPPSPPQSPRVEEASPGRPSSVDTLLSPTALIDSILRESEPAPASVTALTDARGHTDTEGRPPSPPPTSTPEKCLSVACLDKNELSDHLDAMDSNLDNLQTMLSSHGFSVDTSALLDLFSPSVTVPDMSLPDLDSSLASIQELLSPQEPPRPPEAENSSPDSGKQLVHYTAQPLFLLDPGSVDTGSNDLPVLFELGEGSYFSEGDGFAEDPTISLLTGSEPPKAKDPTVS

AAAGTT: the binding signal in the assay with FLI1 was 1.07 fold enrichment (6-mer frequency, TF over GST control); with ELK1, 1.05 fold enrichment (6-mer frequency, TF over GST control); in the assay with GABPA it was 1.13 fold enrichment (6-mer frequency, TF over GST control); with ERG it was 1.02 fold enrichment (6-mer frequency, TF over GST control); with ELF1 it was 1.08 fold enrichment (6-mer frequency, TF over GST control); with EHF, 1.1 fold enrichment (6-mer frequency, TF over GST control). Moreover, the binding signal in the assay with SPI1 is 1.07 fold enrichment (6-mer frequency, TF over GST control); in the assay with SPIB it was 1.16 fold enrichment (6-mer frequency, TF over GST control); in the assay with ELK3, 1.17 fold enrichment (6-mer frequency, TF over GST control); with FEV it was 1.01 fold enrichment (6-mer frequency, TF over GST control); in the assay with ETV5, 1.16 fold enrichment (6-mer frequency, TF over GST control); in the assay with HSF1, 1.43 fold enrichment (6-mer frequency, TF over GST control). Further, the binding signal was 1.03 fold enrichment (6-mer frequency, TF over GST control) with SPIC; 1.14 fold enrichment (6-mer frequency, TF over GST control) with ELF4; 1.19 fold enrichment (6-mer frequency, TF over GST control) in the assay with ELK4; 1.1 fold enrichment (6-mer frequency, TF over GST control) with ELF3; 1.22 fold enrichment (6-mer frequency, TF over GST control) with CRX; 1.07 fold enrichment (6-mer frequency, TF over GST control) with ETV1.
